# HT1080NT lethal = kills 2HG-producing HT-1080-NT fibrosarcoma cells. AID 686970. Potency, µM (doses to about 46.1 µM), for inactives: top-dose activity, negative = less viability, most hits filed as cytotoxic. 1.6% of 360,000 active. HT-1080-NT fibrosarcoma viability, CellTiter-Glo ATP luminescence, 48 h;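 further: NT is the 2HG producing partner of a matched IDH1 knockdown line; potency means the concentration at half of the fitted maximal effect; 0% = DMSO-treated cells and -100% = media-only wells without cells; nearly all actives have a fitted effect of over 55% in size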
#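 Toxicity toward the 2HG-producing NT line was scored as %Activity, normalised to DMSO and no-cell wells, from CellTiter-Glo luminescence after 48 hours' treatment.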
# DT40 TDP1 CPT = growth inhibition of DT40 Tdp1-/-;hTDP1 cells with camptothecin (screen for TDP1 inhibitors); chicken DT40 Tdp1-/-;hTDP1 cells + 20 nM CPT, ATP luminescence, 48 h; Potency, µM (series often up to 46.2 µM), inactives show top-dose activity change, negative = growth inhibition, hits mostly inhibitors; 12% of 420,000 active; AID 686979; further: potency means the concentration at half of the fitted maximal effect; nearly all actives have a fitted effect of over 55% in size
#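 Chicken DT40 Tdp1-/- cells stably complemented with human TDP1 were seeded at 400 cells/well in medium containing 20 nM camptothecin, exposed to pin-transferred compounds, and grown at 37 °C for at least 48 hr. Viability was read as ATP luminescence.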
# DT40 TDP1 no CPT = qHTS for Inhibitors of human tyrosyl-DNA phosphodiesterase 1 (TDP1): qHTS in cells in absence of CPT; AID 686978, 2013; Potency, µM (titrated, usually from 46.2 µM), for inactives: top-dose activity change, negative = growth inhibition, hits mostly inhibitors; DT40 Tdp1-/- hTDP1 cells, no CPT, ATP luminescence, 48 h; 15% of 420,000 active; further: potency means the concentration at half of the fitted maximal effect; nearly all actives have a fitted effect of over 55% in size
#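 Luminescent ATP content (CellTiter-Glo) served as the growth readout. Knockout chicken DT40 cells expressing human TDP1 were exposed to compounds without camptothecin for a minimum 48 hr at 37 °C.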
# HT1080 IDH1KD tx = kills HT-1080 cells with IDH1 knockdown | AID 686971 | Potency, µM (titrated, usually from 46.1 µM), for inactives: top-dose activity, negative = toxicity, most hits filed as cytotoxic | HT-1080 IDH1 knockdown viability, ATP luminescence, 48 h | 2% of 360,000 active;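 further: potency means the concentration at half of the fitted maximal effect; 0% = DMSO wells and -100% = cell-free medium wells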
#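 % activity derives from luminescence (CellTiter-Glo), normalised to DMSO and no-cell wells. HT-1080-IDH1KD cells, 750/well, had 48 h compound exposure at 37 °C.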
# IL-1B inflam inh = blocks inflammasome-driven IL-1 beta release. THP-1 LPS/ATP IL-1B secretion, AlphaLISA, 16 h; hits give low values. 4.7% of 360,000 active. AID 743279. activity change, % at 57.5 µM; in the data active means activity change below about -50%; inconclusive means mostly about -30% to -49%
#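 THP-1 cells pretreated 1 hr with compounds (up to 57.5 uM final), then stimulated with LPS (250 ng/mL final) plus ATP (1.25 mM final); secreted IL-1B measured by AlphaLISA after 16 hr, decreased signal indicating inhibition.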
# * marks the source's active call; other numbers are inactive results; ? = inconclusive; · = no result given; [ ] = another dose, or the depositor's remark. Only some compounds are listed: those with a hit (about 19% of all), similar ones and a draw of the others. Unless noted, the call rests on the fitted dose curve; in most records, active means well fitted curve in the direction sought with a large enough effect; inconclusive means small, poorly fitted or top-dose-only effect, or another doubt; inactive means no such curve, though single readings can be large; an effect the other way counts as inactive or inconclusive. Unless noted, on the % scale 0 is the no-effect control and ±100 the full control effect.
SMILES,HT1080NT lethal,DT40 TDP1 CPT,DT40 TDP1 no CPT,HT1080 IDH1KD tx,IL-1B inflam inh
COc1ccc(NS(=O)(=O)c2ccc3[nH]c(=O)ccc3c2)cc1OC,·,-20%,-30%,·,·
CCOC(=O)c1nc(C)nc(Sc2n[nH]c(-c3ccc(C(C)(C)C)cc3)n2)c1C,-6%,?,18µM*,-4%,-18
CN(C)CCNC(=O)/C=N/O,-1%,3%,23%,4%,12
CCS(=O)(=O)NCc1c(C)ncc2c1CCN(C(=O)c1ccc(F)cc1)C2,·,26%[9.04 µM],-14%,·,·
COc1ccc(C2OC34CCCCC3C(C#N)(C#N)C2(C#N)C(=N)O4)cc1 (stereo not given),11%,5.8µM*,7.3µM*,2%,19
CCC(C)NC(=O)COC(=O)c1oc2ccccc2c1CSc1ccc(Cl)cc1 (stereo not given),-1%,?,?,-4%,16
COc1ccccc1Oc1ccc(N/C=C/C(=O)c2ccco2)cc1,-22%,?,18µM*,-22%,-52*
O=C(Nc1ccc(Cl)cc1F)c1cc(S(=O)(=O)NCc2ccc3c(c2)OCO3)ccc1F,·,?,-8%,·,·
COc1ccccc1N(CCC#N)C(=O)COC(=O)CCC(=O)c1ccc(F)cc1,3%,2%,-7%,-3%,4
COc1ccc(NC(=O)C2=C(C)C(=O)OC23CCC(C)CC3)c(OC)c1 (stereo not given),-1%,?,?,3%,14
CC(C)OCCCNC(=O)c1cn(C)c2ccc(S(=O)(=O)N(C)C3CCCCC3)cc2c1=O,7%,-10%,-26%,5%,-28
COc1nnc(-c2ccc(N3CCCCC3)c(NC(=O)c3ccccc3Cl)c2)c2ccccc12,·,6.5µM*,6.5µM*,·,·
CCCCN(C=O)c1c(CC)nc2c(OCc3ccc(Cl)cc3)cccn12,?,18µM*,23µM*,?,-51*
CN(C)Cc1ccccc1-c1cncnc1NC1CC1,·,-3%,-13%,·,·
COc1cccc2cc(CC(=O)c3ccccc3)c(=O)oc12,28%,-2%,-4%,19%,-12
Cc1cc(C)c(OCCCNCc2ccccc2)c(Br)c1,-22%,18µM*,23µM*,-15%,-72*
Cc1ccc(NC(=O)CNCc2ccccc2Cl)cc1S(=O)(=O)N(C)C,-9%,-16%,-24%,-7%,24
S=c1[nH]nc(-c2ccccn2)n1/N=C/c1ccc(Cl)c(Cl)c1,17%,-17%,-20%,15%,·
COc1ccc(CN2CCN(S(=O)(=O)c3ccc(NC(C)=O)cc3)CC2)cc1,-5%,?,?,-10%,-17
COc1ccc2cc3c(N)c(C(=O)NCc4ccco4)sc3nc2c1,14%,?,?,5%,-63*
O=C(COc1ccc([N+](=O)[O-])cc1Cl)N(C1CCCCC1)C1CCS(=O)(=O)C1 (stereo not given),-5%,-19%,-15%,0%,-3
COc1ccc(NC(=O)CCc2nnc3ccc(N4CCN(c5cccc(OC)c5)CC4)nn23)cc1,-8%,?,15µM*,-1%,-1
O=C(c1ccc(F)cc1F)N1CCCC(c2nc(-c3ccc(F)cc3)no2)C1 (stereo not given),-16%,?,18µM*,-7%,-21
COc1cc(CN2CCN(Cc3c[nH]c4ccccc34)CC2CCO)cc(OC)c1 (stereo not given),-15%,13µM*,?,-17%,-23
Cc1ccc(C)c(S(=O)(=O)N2CCN(c3nc(CN4CCOCC4)nc4sc(C)c(C)c34)CC2)c1,-15%,?,18µM*,-13%,-28
SMILES,HT1080NT lethal,DT40 TDP1 CPT,DT40 TDP1 no CPT,HT1080 IDH1KD tx,IL-1B inflam inh
COc1cc(Cl)c(C)cc1NC(=O)c1cnc(N2CCOCC2)c2ccccc12,·,10µM*,9.2µM*,·,·
COc1ccccc1N(CC(O)Cn1c2ccccc2c2ccccc21)S(=O)(=O)c1ccccc1 (stereo not given),-6%,?,?,-21%,-101*
CCNc1ncc2nc(-c3ccc(F)cc3)c(=O)n(-c3ccc(OC)cc3)c2n1,·,0.73µM*,0.58µM*,·,·
COc1ccc(CNC(=O)CSc2ncc3c(n2)-c2cc(Cl)ccc2N(Cc2ccccc2)S3(=O)=O)cc1OC,·,15µM*,12µM*,·,·
CCOc1cc(CO)cc(Br)c1OCC(=O)Nc1ccccc1C,-2%,?,-22%,5%,44
COc1ccc(S(=O)(=O)N2CCOCC2)cc1NC(=O)COC(=O)C1CC1C (stereo not given),9%,-14%,-4%,-3%,11
CC(C)(C)OC(=O)C[C@@H]1C/C=C\C[C@H](CC(=O)NCCO)C(=O)NC[C@H](c2ccccc2)OC1=O,10%,-18%,-10%,14%,22
COc1cc(C)c(Br)cc1S(=O)(=O)NCc1cccs1,0%,1%,-3%,-20%,4
CC(Sc1ccccc1)C(=O)N1CCN(S(=O)(=O)c2ccccc2C(F)(F)F)CC1 (stereo not given),2%,-12%,-24%,-2%,2
CC(C)c1nnc(NC(=O)c2nc(S(=O)(=O)Cc3ccccc3)ncc2Cl)s1,7.3µM*,5.8µM*,9.2µM*,6.5µM*,-103*
CC(=O)NC(c1cccc(F)c1)c1nc(-c2cccs2)cs1 (stereo not given),0%,-18%,?,1%,?
Cc1cc(NC(=O)Nc2cccc(C(F)(F)F)c2)no1,-1%,-4%,?,-13%,7
COc1cccc(CNCCSc2nnnn2-c2ccccc2)c1OC,·,?,23µM*,·,·
CCCCn1c(SCC(=O)c2ccccc2)nc2ccsc2c1=O,-5%,?,18µM*,0%,-59*
O=C(Nc1ccc(Oc2ccccc2)cc1)c1csc([C@@H]2C[C@H](O)[C@@H](CO)O2)n1,?,?,?,2.6µM*,64
O=C(CNC(=S)N(Cc1ccccc1Cl)C1CCCC1)NCCN1CCOCC1,10%,4%,1%,14%,18
COc1ccc(C(=O)N2CCN(C(=O)Cc3ccccc3)CC2)cc1,0%,-3%,-5%,17%,0
CCOc1ccc(OCC)c(NC(=O)CCC(=O)N2CCOc3ccccc32)c1,·,26µM*,26µM*,·,·
COc1ccc(-c2noc(-c3ccc(N4CCOCC4)c([N+](=O)[O-])c3)n2)cc1,·,-15%,-1%,·,·
CCCn1c(=N)c(C(=O)NCc2cccnc2)cc2c(=O)n3cc(C)ccc3nc21,·,-1%,-12%,·,·
CCOc1ccc(N(CC(=O)Nc2ccc(C)cc2)S(=O)(=O)c2c(C)[nH]c(=O)[nH]c2=O)cc1,-2%,3%,-3%,3%,-4
CCc1cc(-c2[nH]ncc2-c2ccc3c(c2)OCO3)c(O)cc1O,?,18µM*,11µM*,?,-89*
